Article PMC5540273 (PLoS ONE, 2017)
Where “and” joins values, the source holds several entries; their conditions need not be identical. Identical values can stand only once. Like-named read-outs stand apart in the source and are kept apart here.

Experiments:
PFTK1 = system: T1, PFTK1; conditions: concentration: 1 μM, replicates: in singlicate, n = 1
T1 construct: gene CDK14

PHKG1 = conditions: concentration: 1 μM, replicates: in singlicate; n = 1
PHKG2 = conditions: concentration: 1 μM, replicates: in singlicate, n = 1
PIK3C2B = conditions: concentration: 1 μM, replicates: in singlicate; n = 1
PIK3C2G = conditions: concentration: 1 μM, replicates: in singlicate, n = 1
PIK3CA = conditions: concentration: 1 μM, replicates: in singlicate; n = 1
PIK3CB = conditions: concentration: 1 μM, replicates: in singlicate; n = 1
PIK3CD = conditions: concentration: 1 μM, replicates: in singlicate, n = 1
PIK3CG = conditions: concentration: 1 μM, replicates: in singlicate; n = 1
PIK4CB = system: T2, PIK4CB; conditions: concentration: 1 μM, replicates: in singlicate, n = 1
T2 construct: gene PI4KB
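Also: KINOMEscan kinase panel screen.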

| Structure (SMILES) | %Inh (PFTK1; 1 µM) | %Inh (PHKG1) [%] | %Inh (PHKG2; 1 µM) | %Inh (PIK3C2B) [%] | %Inh (PIK3C2G; 1 µM) | %Inh (PIK3CA) [%] | %Inh (PIK3CB) [%] | %Inh (PIK3CD; 1 µM) | %Inh (PIK3CG) [%] | %Inh (PIK4CB; 1 µM) | %Inh (PFTK1) [%] | %Inh (PHKG2) [%] | %Inh (PIK3C2G) [%] | %Inh (PIK3CD) [%] | %Inh (PIK4CB) [%] |
| --- | --- | --- | --- | --- | --- | --- | --- | --- | --- | --- | --- | --- | --- | --- | --- |
| CC(C)(CN)c1nc(-c2ccc(Cl)c(O)c2)c(-c2ccncc2)[nH]1.O=C(O)C(F)(F)F [SB-477794] | 6% and 3% | 0 | 12% and 0% | 0 | 0% and 5% | 0 | 0 | 20% and 5% | 0 | 25% and 0% |  |  |  |  |  |
| Cl.Oc1cccc(Nc2ccnc3cc(-c4ccncc4)ccc23)c1 [GW494601] |  | 0 |  | 13 |  | 0 | 0 |  | 0 |  | 12 | 0 | 2 | 22 | 0 |
| COc1ccc(Nc2nccc(N3CCC(NC(=O)Nc4cc(C)ccc4C)C3)n2)cc1 (stereo not shown) [GSK1379741] |  | 0 |  | 0 |  | 0 | 0 |  | 0 |  | 2 | 0 | 0 | 0 | 23 |
| Nc1nc(-c2ccc3c(N)n[nH]c3c2)cc(N2CCCC2)n1 [GSK2227430] |  | 0 |  | 0 |  | 0 | 0 |  | 0 |  | 0 | 0 | 0 | 0 | 14 |
